Common to all, as to test: NCI-60 one-dose screen, 48 h (100 = growth as untreated, 0 = no growth, -100 = all killed)
Conditions in all cases: 10 µM

Test [1] concerns SK-MEL-2 melanoma.
Test [2] has as its system EKVX NSCLC.
The test system of test [3] is SN12C renal.
For test [4], the system named is UO-31 renal.
Test [5] concerns TK-10 renal.
In test [6] the test system is ACHN renal.
Test [7] has as its system CAKI-1 renal.
Test [8] concerns A498 renal.
Test [9] has as its system MOLT-4 leukemia.
Test [10] deals with CCRF-CEM leukemia.

About 83,000 compounds went through this panel and 20% of them were active in at least one assay; those are over-represented in the sample as a whole.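 96-well plates, one dose, 48 hours. Percent growth reported; active if below 10.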 Unmarked numbers belong to inactive results. Activity calls are given as the source filed them.

For the molecule `CCCCN(CCCC)C(=O)[C@H](CC)[C@@H]1CC[C@@H](C)[C@@H]([C@H](C)[C@@H](O)[C@@H](C)C(=O)[C@H](CC)C2O[C@]3(C=CC(=O)[C@]4(CC[C@@](C)([C@H]5CC[C@](O)(CC)[C@H](C)O5)O4)O3)[C@H](C)C[C@@H]2C)O1` (some centres not stated), the growth in test [1] was 26.2%; in [2] it was 27.7%; in test [3], 28.7%; in test [4], 13.4%; in [5], 42.6%; in test [6], 13.7%. Besides, the growth in test [7] was 21.6%; in [8], 41%; in [9], 39.4%.
For `Cc1cc(NC(=O)c2ccc(C)c(Nc3nccc(-c4cccnc4)n3)c2)cc(-n2cnc(C)c2)c1`, the growth in [1] is 83.5%; in test [2] it was -56.9% (active); in [3], 27.5%; in test [4], -55% (active); in test [5], -20.5% (active); in test [6], -13.7% (active). The growth is -80.2% (active) in [7], 38.1% in test [10] and 14.3% in [9].
On to `COc1ccc(C2=Cn3c(CCC(=O)c4nc5ccccc5[nH]4)nnc3SC2)cc1`, for which the growth was 106% in test [1]; 90.3% in test [2]; 98.9% in test [3]; 82% in [4]; 125% in test [5]; 110% in test [6]. Besides, the growth is 96.9% in test [7], 58% in [8] and 43.2% in [9].
Consider `N#CC1=CC2CN(Cc3ccccc3)C1C1C(=O)N(c3ccccc3)C(=O)C21` (configuration not stated), for which the growth in [1] is 105%; in test [2], 94.7%; in test [3] it was 100%; in test [4] it was 74.7%; in test [5], 96.2%; in test [6], 103%. The growth in [7] is 101%; in [10] it was 97.2%; in [9], 89.5%.
For the molecule `O=C(CCc1nnc2sc(-c3cc(O)c(O)c(O)c3)nn12)c1nc2ccccc2[nH]1`, the growth in [1] is 111%; in test [2], 96.7%; in test [3], 107%; in test [4] it was 83.2%; in test [5] it was 117%; in test [6] it was 106%. Moreover, the growth in test [7] is 100%; in test [8] it was 75.2%; in [9] it was 92.3%.
`N#Cc1c(-c2ccc(Cl)cc2)csc1NC(=O)Nc1ccc(Cl)c(C(F)(F)F)c1`: the growth was 5.43% (active) in test [1]; 11.9% in test [2]; 14.4% in test [3]; 28.2% in [4]; 10.3% in test [5]; 3.38% (active) in [6]. Moreover, the values for the growth in test [7], in test [8] and in test [9] were 13.5%, 35.6% and 1.45% (active), respectively.
For the molecule `CC1=CC2C(C(O)CC3(C)C2CC(C)C32OCOC23COCO3)C2(C)C/C(=C/O)C(=O)C=C12` (configuration not stated), the growth in [1] is 76.1%; in test [2] it was 48.8%; in [3], 26.2%; in test [4], 10.5%; in test [5], 42.7%; in test [6], 8.9% (active). Besides, the growth is 67.6% in test [7], -3.03% (active) in test [10] and -32.8% (active) in test [9].
Regarding `N#Cc1c(-c2ccc(Cl)cc2)n(O)c2ccccc12`, the growth in test [1] is 8.25% (active); in [2], 30.2%; in [3], 16.1%; in [4], 11%; in test [5] it was 66.6%; in test [6], 35.4%. Moreover, the growth was 20.7% in [7], 16.2% in [10] and 18.1% in test [9].
In the case of `CC[C@@H](C(=O)[C@H](C)[C@H](O)[C@@H](C)[C@H]1O[C@H]([C@@H](CC)C(=O)N(CC)CC)CC[C@H]1C)C1O[C@]2(C=C[C@@H](O)[C@]3(CC[C@@](C)([C@H]4CC[C@](O)(CC)[C@H](C)O4)O3)O2)[C@H](C)C[C@@H]1C` (some centres not stated), the growth in test [1] was 0.113% (active); in [2] it was 1.82% (active); in [3], 17.4%; in [4], -5.88% (active); in [5], 24.3%; in test [6], 5.95% (active). The figures for the growth in [7], in test [8] and in test [9] were 8.82% (active), 13.8% and 28.9%, respectively.
For the molecule `Clc1ccc(C2=NN=C3C(Cc4ccccc4)=Nc4ccccc4N3C2)cc1`, the growth in test [1] was 105%; in [2], 86%; in [3] it was 83.2%; in [4], 63.1%; in test [5], 68.4%; in [6] it was 63.2%. Besides, the growth in [7] was 55.4%; in [8] it was 68.5%; in test [9], 61.3%.
In the case of `O=C1NC(=O)c2c(CCCSc3nc4ccccc4c(=O)n3CCc3ccccc3)cccc21`, the growth is 105% in test [1]; 16.3% in test [2]; 91.7% in [3]; 70.6% in test [4]; 124% in test [5]; 69.9% in [6]. For the same molecule, the results for the growth in test [7], in [10] and in [9] were 18.5%, 96% and 81.3%, respectively.
Consider `CC(C)(C)OC(=O)N1CCc2c(sc3ncnc(N/N=C/c4ccccc4Br)c23)C1`, for which the growth was 91.7% in test [1]; 52.2% in test [2]; 78.7% in [3]; 32.7% in [4]; 79.6% in test [5]; 42.4% in [6]. Moreover, the growth was 54.4% in [7], 84.7% in test [8] and 21.2% in [9].
For `Cc1noc(C)c1CSc1ccccc1C(=O)N1CCN(c2cccc(C(F)(F)F)c2)CC1`, the growth in test [1] was 85.1%; in [2] it was 66.7%; in test [3], 80.2%; in test [4], 67.5%; in test [5], 91.3%; in test [6] it was 84.9%. Moreover, the figures for the growth in [7], in [8] and in test [9] were 68.8%, 77.5% and 67.6%, respectively.
